# Results published in PubChem BioAssay AID2577 (National Center for Advancing Translational Sciences (NCATS), 2010).
# Activity calls are given as the source filed them. Calls follow the shape of the dose curve; as a rule, active = well fitted curve in the direction sought with a large enough effect; inactive = no such curve, though single readings can be large or run the other way.
# Target: Lysosomal alpha-glucosidase (Homo sapiens) (UniProt P10253)
# Experiment: qHTS Assay for Inhibitors and Activators of N370S glucocerebrosidase as a Potential Chaperone Treatment of Gaucher Disease: Alpha-Glucosidase Counterscreen
# Details: purified human alpha-glucosidase, 4MU-alpha-glucoside fluorescence
# From the text: NIH Chemical Genomics Center [NCGC] NIH Molecular Libraries Probe Production Centers Network [MLPCN] MLPCN Grant: MH086442-01 Assay Submitter (PI): Wei Zheng Glucocerebrosidase (GC) catalyzes the hydrolysis of beta-glucocerebroside to glucose and ceramide in lysosomes. Mutations in the glucocerebrosidase gene result in Gaucher disease, an autosomal recessive lysosomal storage disorder. Many of the mutations encountered in patients with Gaucher disease are missense alterations that may cause misfolding, decreased stability and/or mistrafficking of this lysosomal protein. […] These inhibitors include iminosugar analogs and three non-iminosugar inhibitors identified from a previous HTS of 62,000 compounds with the wild type recombinant enzyme. However, the enhancement of enzyme activity by the chaperone action of an enzyme inhibitor must be balanced against the direct inhibition of the enzyme. An enzyme activator could also function as a chaperone by binding to the enzyme and helping to correct its misfolding and mistrafficking. While activators for GC have not yet been identified, they may have better therapeutic potential than inhibitors. Therefore the discovery and development of chemical activators may provide a new strategy for the chaperone therapy. To characterize compound selectivity, selected hits from the primary screen were screened against purified alpha-glucosidase, a related sugar hydrolase. Alpha-glucosidase is responsible for hydrolysis of terminal, non-reducing 1,4-linked alpha-D-glucose residues with release of alpha-D-glucose.
# NCGC Assay Protocol Summary: This is a fluorogenic enzyme assay with 4-methylumbelliferyl-alpha-D-[…] as the substrate and human alpha-glucosidase as the enzyme preparation. Upon the hydrolysis of this fluorogenic substrate, the resulting product, 1. 4-methyllumbelliferone, can be excited at 365 nm and emits at 440 nm which can be detected by a standard fluorescence plate reader. Data were normalized to the controls for basal activity (without enzyme) and 100% activity (with enzyme). The AC50 values were determined from concentration-response data modeled with the standard Hill equation. Assay buffer: 50 mM citric acid (titrated with potassium phosphate to pH 5.0), 0.005% Tween-20, pH 5.0. (pH 5.0 is an optimal condition for this enzyme assay) 1536-well assay protocol for the human alpha-glucosidase: (1) Add 2 ul/well of enzyme (4 nM final) (2) Add 23 nL compounds in DMSO solution. The final titration was 0.7 nM to 77 uM. (3) Add 1 ul of substrate (400 uM final) (4) Incubate at room temperature for 20 min. (5) Add 2 ul stop solution (1M NaOH and 1M Glycine mixture, pH 10) (6) Detect the assay plate in a ViewLux plate reader (PerkinElmer) with Ex=365 nm and Em=440nm. Keywords: Alpha-glucosidase, Pompe Disease, pharmacological chaperone, chaperone therapy, high throughput screening, alpha-glucosidase inhibitor, MLSMR, MLSCN, NIH Roadmap, qHTS and NCGC
row,SMILES,max response
1,O=S(=O)(c1ccc(OC(F)(F)F)cc1)N1CCN(c2nc(-c3ccccc3)nc3ccccc23)CC1,-5.72% (inactive)
2,O=S(=O)(c1ccc(Cl)cc1)N1CCN(c2nc(-c3cccc(Br)c3)nc3ccccc23)CC1,-4.16% (inactive)
3,O=S(=O)(c1ccc(F)cc1)N1CCN(c2nc(-c3ccccc3)nc3cc(Cl)ccc23)CC1,-12.7% (inactive)
4,O=[N+]([O-])c1ccccc1S(=O)(=O)N1CCN(c2nc(-c3ccccc3)nc3ccccc23)CC1,-3% (inactive)
5,O=S(=O)(c1ccc(F)cc1)N1CCN(c2nc(-c3ccccc3)nc3ccccc23)CC1,-3.53% (inactive)
6,O=S(=O)(c1ccccc1C(F)(F)F)N1CCN(c2nc(-c3ccccc3)nc3ccccc23)CC1,-7.6% (inactive)
7,O=S(=O)(c1ccccc1C(F)(F)F)N1CCN(c2nc(-c3cccs3)nc3ccccc23)CC1,-3.11% (inactive)
8,O=S(=O)(c1ccccc1)N1CCN(c2nc(-c3ccc(F)cc3)nc3cc(Cl)ccc23)CC1,-8.72% (inactive)
9,O=S(=O)(c1ccc2c(c1)CCC2)N1CCN(c2nc(-c3ccccc3)nc3ccccc23)CC1,-9.75% (inactive)
10,O=S(=O)(c1ccc(F)cc1)N1CCN(c2nc(-c3cccs3)nc3cc(Cl)ccc23)CC1,-15.8% (inactive)
11,O=S(=O)(c1ccc2c(c1)OCCO2)N1CCN(c2nc(-c3ccccc3)nc3ccccc23)CC1,-3.22% (inactive)
12,CCOc1ccc(S(=O)(=O)N2CCN(c3nc(-c4ccccc4)nc4ccccc34)CC2)cc1,-10.9% (inactive)
13,O=S(=O)(c1ccc(Br)cc1)N1CCN(c2nc(-c3cccs3)nc3ccccc23)CC1,-4.2% (inactive)
14,COc1ccc(S(=O)(=O)N2CCN(c3nc(-c4ccccc4)nc4ccccc34)CC2)cc1,-14.8% (inactive)
15,O=S(=O)(c1ccccc1Cl)N1CCN(c2nc(-c3cccs3)nc3ccccc23)CC1,-12.9% (inactive)
16,O=S(=O)(c1ccccc1Br)N1CCN(c2nc(-c3cccs3)nc3ccccc23)CC1,-2.87% (inactive)
17,O=S(=O)(c1ccc2c(c1)CCCC2)N1CCN(c2nc(-c3cccs3)nc3ccccc23)CC1,-7.5% (inactive)
18,O=S(=O)(c1ccc(Cl)cc1)N1CCN(c2nc(-c3ccc(F)cc3)nc3cc(Cl)ccc23)CC1,-5.47% (inactive)
19,O=S(=O)(c1ccccc1Cl)N1CCN(c2nc(-c3ccccc3)nc3ccccc23)CC1,-4.34% (inactive)
20,N#Cc1ccc(S(=O)(=O)N2CCN(c3nc(-c4ccccc4)nc4ccccc34)CC2)cc1,-5.2% (inactive)

row,SMILES,max response
1,O=S(=O)(c1ccc2c(c1)CCCC2)N1CCN(c2nc(-c3ccccc3)nc3ccccc23)CC1,-8.51% (inactive)
2,O=S(=O)(c1ccc(C(F)(F)F)cc1)N1CCN(c2nc(-c3cccs3)nc3ccccc23)CC1,-11.2% (inactive)
3,O=S(=O)(c1ccc(OC(F)(F)F)cc1)N1CCN(c2nc(-c3cccs3)nc3ccccc23)CC1,-3.54% (inactive)
4,COc1ccc(-c2nc(N3CCN(S(=O)(=O)c4ccc(C)cc4)CC3)c3ccccc3n2)cc1,-0.975% (inactive)
5,O=S(=O)(c1cccc(Cl)c1)N1CCN(c2nc(-c3cccs3)nc3ccccc23)CC1,-11.5% (inactive)
6,COc1ccc(S(=O)(=O)N2CCN(c3nc(-c4cccs4)nc4ccccc34)CC2)cc1,-3.66% (inactive)
7,O=S(=O)(c1ccc(Cl)cc1)N1CCN(c2nc(-c3ccccc3)nc3ccccc23)CC1,-10.6% (inactive)
8,O=S(=O)(c1cccc(Br)c1)N1CCN(c2nc(-c3cccs3)nc3ccccc23)CC1,-9.65% (inactive)
9,NS(=O)(=O)c1ccc(S(=O)(=O)N2CCN(c3nc(-c4cccs4)nc4ccccc34)CC2)cc1,-10.5% (inactive)
10,Cc1ccc(S(=O)(=O)N2CCN(c3nc(-c4ccc(F)cc4)nc4cc(Cl)ccc34)CC2)cc1,-4.96% (inactive)
11,O=[N+]([O-])c1cccc(S(=O)(=O)N2CCN(c3nc(-c4ccccc4)nc4ccccc34)CC2)c1,-5.2% (inactive)
12,COc1ccc(-c2nc(N3CCN(S(=O)(=O)c4ccc(F)cc4)CC3)c3ccccc3n2)cc1,-2.56% (inactive)
13,O=S(=O)(c1ccccc1Br)N1CCN(c2nc(-c3ccccc3)nc3ccccc23)CC1,-18.6% (inactive)
14,O=S(=O)(c1ccc2ccccc2c1)N1CCN(c2nc(-c3ccccc3)nc3ccccc23)CC1,-4.15% (inactive)
15,O=S(=O)(c1ccc(Cl)cc1)N1CCN(c2nc(-c3cccs3)nc3ccccc23)CC1,-6.67% (inactive)
16,O=[N+]([O-])c1ccc(S(=O)(=O)N2CCN(c3nc(-c4cccs4)nc4ccccc34)CC2)cc1,-5.9% (inactive)
17,O=S(=O)(c1cccc(C(F)(F)F)c1)N1CCN(c2nc(-c3cccs3)nc3ccccc23)CC1,-4.78% (inactive)
18,S=C(NCCCc1cnc[nH]1)NCCCN(Cc1ccc(Cl)c(Cl)c1)c1ccc(Br)cn1,-4.15% (inactive)
19,CCOC(=O)c1ccc(S(=O)(=O)N2CCN(c3nc(-c4ccccc4)nc4ccccc34)CC2)cc1,-5.28% (inactive)
20,Cc1ccc(-c2nc(N3CCN(S(=O)(=O)c4ccc(F)cc4)CC3)c3ccc(Cl)cc3n2)cc1,-14.5% (inactive)
